Data reported in article PMC11006913.
Positions count from the first letter of the chain named.

Tests used:
Assay in all cases: PBM; 200 nM protein, PBS
Conditions in all cases: dsDNA, one strand shown
[1] = target: HESX1 (Homo sapiens, UniProt Q9UBX0 95-180, R165K)
[2] = target: HESX1 (Homo sapiens, UniProt Q9UBX0 95-180)
[3] = target: HESX1 (Homo sapiens, UniProt Q9UBX0 95-180, P111T)
[4] = target: HOXB4 (Homo sapiens, UniProt P17483 148-234)
[5] = target: SHOX (Homo sapiens, UniProt O15266 103-189)
[6] = target: HOXB4 (Homo sapiens, UniProt P17483 148-234, V174I)
[7] = target: ALX3 (Homo sapiens, UniProt O95076 139-225, N203Q)
[8] = target: SHOX (Homo sapiens, UniProt O15266 103-189, R173C)
[9] = target: ALX3 (Homo sapiens, UniProt O95076 139-225)
[10] = target: ALX3 (Homo sapiens, UniProt O95076 139-225, L168Q)
[11] = target: ALX3 (Homo sapiens, UniProt O95076 139-225, L168V)
[12] = target: NKX3-2 (Homo sapiens, UniProt P78367 192-278, P234S)
[13] = target: ALX3 (Homo sapiens, UniProt O95076 139-225, N203S)
[14] = target: NKX3-2 (Homo sapiens, UniProt P78367 192-278)
[15] = target: HESX1 (Homo sapiens, UniProt Q9UBX0 95-180, R109Q)
[16] = target: HESX1 (Homo sapiens, UniProt Q9UBX0 95-180, F115L)
[17] = target: T1, VENTX (Homo sapiens, UniProt O95231 78-163, R121Q)
T1 sequence: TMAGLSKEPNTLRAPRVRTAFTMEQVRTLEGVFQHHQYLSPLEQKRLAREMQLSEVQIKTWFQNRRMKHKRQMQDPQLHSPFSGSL

[18] = target: HOXB9 (Homo sapiens, UniProt P17482 171-250, T197M)
[19] = target: HOXA4 (Homo sapiens, UniProt Q00056 201-287, W262R)
[20] = target: HOXC9 (Homo sapiens, UniProt P31274 178-260, K195R)
[21] = target: T2, VENTX (Homo sapiens, UniProt O95231 78-163)
T2 sequence: T1 sequence with Q44R

[22] = target: HOXA7 (Homo sapiens, UniProt P31268 116-202)
[23] = target: HOXC10 (Homo sapiens, UniProt Q9NYD6 254-340)
[24] = target: ALX4 (Homo sapiens, UniProt Q9H161 200-286)
[25] = target: T3, PAX4 (Homo sapiens, UniProt O43316 9-242, R200K)
T3 sequence: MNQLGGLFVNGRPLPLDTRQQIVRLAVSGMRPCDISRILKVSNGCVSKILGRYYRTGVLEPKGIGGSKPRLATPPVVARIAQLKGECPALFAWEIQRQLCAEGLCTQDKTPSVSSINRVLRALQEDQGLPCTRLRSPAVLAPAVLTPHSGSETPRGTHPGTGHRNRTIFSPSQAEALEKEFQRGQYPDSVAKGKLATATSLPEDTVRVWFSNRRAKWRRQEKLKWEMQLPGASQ

[26] = target: T4, VENTX (Homo sapiens, UniProt O95231 78-163, Y115F)
T4 sequence: T1 sequence with Y38F, Q44R

[27] = target: HOXB6 (Homo sapiens, UniProt P17509 132-218, K202E)
[28] = target: ALX4 (Homo sapiens, UniProt Q9H161 200-286, Q225E)
[29] = target: HOXA2 (Homo sapiens, UniProt O43364 129-215, R185T)
[30] = target: HOXA4 (Homo sapiens, UniProt Q00056 201-287, R217L)
[31] = target: HOXB9 (Homo sapiens, UniProt P17482 171-250)
[32] = target: HOXC9 (Homo sapiens, UniProt P31274 178-260)
[33] = target: ALX1 (Homo sapiens, UniProt Q15699 118-204, L144V)
[34] = target: HOXD13 (Homo sapiens, UniProt P35453 263-343, T313R)
[35] = target: HOXC9 (Homo sapiens, UniProt P31274 178-260, R193K)
[36] = target: HOXA2 (Homo sapiens, UniProt O43364 129-215, R185K)
[37] = target: ALX1 (Homo sapiens, UniProt Q15699 118-204, L144R)
[38] = target: HOXD13 (Homo sapiens, UniProt P35453 263-343)
[39] = target: HOXA4 (Homo sapiens, UniProt Q00056 201-287)
[40] = target: HOXC10 (Homo sapiens, UniProt Q9NYD6 254-340, K271E)
[41] = target: PROP1 (Homo sapiens, UniProt O75360 56-141)
[42] = target: PROP1 (Homo sapiens, UniProt O75360 56-141, R99H)
[43] = target: VAX1 (Homo sapiens, UniProt Q5SQQ9 86-172)
[44] = target: HOXD13 (Homo sapiens, UniProt P35453 263-343, T313A)
[45] = target: HOXB9 (Homo sapiens, UniProt P17482 171-250, R186Q)
[46] = target: HOXC9 (Homo sapiens, UniProt P31274 178-260, R222W)
[47] = target: PROP1 (Homo sapiens, UniProt O75360 56-141, F88S)
[48] = target: VAX1 (Homo sapiens, UniProt Q5SQQ9 86-172, T142I)
[49] = target: HOXA2 (Homo sapiens, UniProt O43364 129-215, Y150S)
[50] = target: HOXA7 (Homo sapiens, UniProt P31268 116-202, W177C)
[51] = target: ALX1 (Homo sapiens, UniProt Q15699 118-204)
[52] = target: HOXA4 (Homo sapiens, UniProt Q00056 201-287, W262F)
[53] = target: HOXA2 (Homo sapiens, UniProt O43364 129-215)
[54] = target: VAX1 (Homo sapiens, UniProt Q5SQQ9 86-172, K157R)
[55] = target: HOXB6 (Homo sapiens, UniProt P17509 132-218)
Chain of HOXB6 (Homo sapiens, UniProt P17509 132-218) (P17509 132-218): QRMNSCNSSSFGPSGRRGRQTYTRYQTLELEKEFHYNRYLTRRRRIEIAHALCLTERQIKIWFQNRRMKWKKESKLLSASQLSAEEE

Chain of HESX1 (Homo sapiens, UniProt Q9UBX0 95-180, R165K) (Q9UBX0 95-180 R165K): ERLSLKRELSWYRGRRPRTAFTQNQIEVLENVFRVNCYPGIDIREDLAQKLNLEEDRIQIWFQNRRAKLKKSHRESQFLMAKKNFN
Chain of HESX1 (Homo sapiens, UniProt Q9UBX0 95-180) (Q9UBX0 95-180): as the sequence (Q9UBX0 95-180 R165K) above, with K71R counted along it
Chain of HESX1 (Homo sapiens, UniProt Q9UBX0 95-180, F115L) (Q9UBX0 95-180 F115L): as the sequence (Q9UBX0 95-180 R165K) above, with F21L, K71R counted along it
Chain of ALX3 (Homo sapiens, UniProt O95076 139-225, N203S) (O95076 139-225 N203S): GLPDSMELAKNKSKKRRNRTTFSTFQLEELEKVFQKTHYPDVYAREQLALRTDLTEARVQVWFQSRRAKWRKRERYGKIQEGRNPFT
Chain of ALX3 (Homo sapiens, UniProt O95076 139-225, L168V) (O95076 139-225 L168V): as the sequence (O95076 139-225 N203S) above, with L30V, S65N counted along it
Chain of ALX3 (Homo sapiens, UniProt O95076 139-225, N203Q) (O95076 139-225 N203Q): as the sequence (O95076 139-225 N203S) above, with S65Q counted along it
Chain of HOXB4 (Homo sapiens, UniProt P17483 148-234) (P17483 148-234): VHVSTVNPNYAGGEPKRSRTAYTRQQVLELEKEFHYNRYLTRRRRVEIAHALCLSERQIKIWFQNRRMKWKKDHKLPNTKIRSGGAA
Chain of SHOX (Homo sapiens, UniProt O15266 103-189) (O15266 103-189): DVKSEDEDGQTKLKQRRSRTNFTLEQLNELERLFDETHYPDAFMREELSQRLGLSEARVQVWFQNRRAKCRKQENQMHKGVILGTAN
Chain of HOXB4 (Homo sapiens, UniProt P17483 148-234, V174I) (P17483 148-234 V174I): as the sequence (P17483 148-234) above, with V27I counted along it
Chain of HESX1 (Homo sapiens, UniProt Q9UBX0 95-180, P111T) (Q9UBX0 95-180 P111T): as the sequence (Q9UBX0 95-180 R165K) above, with P17T, K71R counted along it
Chain of ALX3 (Homo sapiens, UniProt O95076 139-225) (O95076 139-225): as the sequence (O95076 139-225 N203S) above, with S65N counted along it
Chain of ALX3 (Homo sapiens, UniProt O95076 139-225, L168Q) (O95076 139-225 L168Q): as the sequence (O95076 139-225 N203S) above, with L30Q, S65N counted along it
Chain of SHOX (Homo sapiens, UniProt O15266 103-189, R173C) (O15266 103-189 R173C): as the sequence (O15266 103-189) above, with R71C counted along it
Chain of HOXA4 (Homo sapiens, UniProt Q00056 201-287) (Q00056 201-287): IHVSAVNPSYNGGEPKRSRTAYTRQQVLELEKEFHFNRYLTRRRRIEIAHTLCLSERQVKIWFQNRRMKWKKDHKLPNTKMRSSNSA
Chain of HOXD13 (Homo sapiens, UniProt P35453 263-343, T313R) (P35453 263-343 T313R): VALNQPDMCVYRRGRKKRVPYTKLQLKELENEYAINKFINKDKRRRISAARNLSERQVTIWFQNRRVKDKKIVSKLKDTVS
Chain of ALX4 (Homo sapiens, UniProt Q9H161 200-286, Q225E) (Q9H161 200-286 Q225E): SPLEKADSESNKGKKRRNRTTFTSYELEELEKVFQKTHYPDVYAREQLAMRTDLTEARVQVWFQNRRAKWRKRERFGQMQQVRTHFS
Chain of ALX4 (Homo sapiens, UniProt Q9H161 200-286) (Q9H161 200-286): as the sequence (Q9H161 200-286 Q225E) above, with E26Q counted along it
Chain of HOXC10 (Homo sapiens, UniProt Q9NYD6 254-340) (Q9NYD6 254-340): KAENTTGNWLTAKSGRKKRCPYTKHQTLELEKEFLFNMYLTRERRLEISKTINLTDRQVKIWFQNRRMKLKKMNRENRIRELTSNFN
Chain of HOXD13 (Homo sapiens, UniProt P35453 263-343) (P35453 263-343): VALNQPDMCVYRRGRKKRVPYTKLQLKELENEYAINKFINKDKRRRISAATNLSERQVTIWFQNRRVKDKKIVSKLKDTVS
Chain of PROP1 (Homo sapiens, UniProt O75360 56-141, F88S) (O75360 56-141 F88S): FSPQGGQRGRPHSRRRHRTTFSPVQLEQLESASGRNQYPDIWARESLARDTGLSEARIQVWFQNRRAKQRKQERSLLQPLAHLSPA
Chain of ALX1 (Homo sapiens, UniProt Q15699 118-204, L144R) (Q15699 118-204 L144R): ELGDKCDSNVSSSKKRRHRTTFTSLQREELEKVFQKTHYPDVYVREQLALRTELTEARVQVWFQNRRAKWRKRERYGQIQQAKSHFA
Chain of HOXC9 (Homo sapiens, UniProt P31274 178-260) (P31274 178-260): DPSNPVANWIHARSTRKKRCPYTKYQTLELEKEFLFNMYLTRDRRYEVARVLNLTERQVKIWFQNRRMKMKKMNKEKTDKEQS
Chain of HOXA4 (Homo sapiens, UniProt Q00056 201-287, W262F) (Q00056 201-287 W262F): as the sequence (Q00056 201-287) above, with W62F counted along it
Chain of HOXA7 (Homo sapiens, UniProt P31268 116-202, W177C) (P31268 116-202 W177C): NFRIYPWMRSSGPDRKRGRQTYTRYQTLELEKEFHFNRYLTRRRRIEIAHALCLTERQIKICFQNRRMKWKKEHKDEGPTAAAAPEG
Chain of HOXC10 (Homo sapiens, UniProt Q9NYD6 254-340, K271E) (Q9NYD6 254-340 K271E): as the sequence (Q9NYD6 254-340) above, with K18E counted along it
Chain of NKX3-2 (Homo sapiens, UniProt P78367 192-278, P234S) (P78367 192-278 P234S): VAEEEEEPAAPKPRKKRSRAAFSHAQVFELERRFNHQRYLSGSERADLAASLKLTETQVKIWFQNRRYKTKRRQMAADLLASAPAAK
Chain of VAX1 (Homo sapiens, UniProt Q5SQQ9 86-172, T142I) (Q5SQQ9 86-172 T142I): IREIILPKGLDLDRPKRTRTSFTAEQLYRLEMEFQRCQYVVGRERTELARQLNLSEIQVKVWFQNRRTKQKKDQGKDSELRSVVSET
Chain of HOXC9 (Homo sapiens, UniProt P31274 178-260, R193K) (P31274 178-260 R193K): as the sequence (P31274 178-260) above, with R16K counted along it
Chain of HOXA2 (Homo sapiens, UniProt O43364 129-215, Y150S) (O43364 129-215 Y150S): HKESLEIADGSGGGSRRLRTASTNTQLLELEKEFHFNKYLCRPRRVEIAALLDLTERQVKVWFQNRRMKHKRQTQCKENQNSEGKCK
Chain of HOXB9 (Homo sapiens, UniProt P17482 171-250) (P17482 171-250): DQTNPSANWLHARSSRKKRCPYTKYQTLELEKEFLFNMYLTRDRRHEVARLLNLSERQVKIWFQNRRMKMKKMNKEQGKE
Chain of HESX1 (Homo sapiens, UniProt Q9UBX0 95-180, R109Q) (Q9UBX0 95-180 R109Q): as the sequence (Q9UBX0 95-180 R165K) above, with R15Q, K71R counted along it
Chain of HOXB9 (Homo sapiens, UniProt P17482 171-250, T197M) (P17482 171-250 T197M): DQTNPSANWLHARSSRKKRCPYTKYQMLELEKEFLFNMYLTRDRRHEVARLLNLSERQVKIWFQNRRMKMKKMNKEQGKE
Chain of HOXB6 (Homo sapiens, UniProt P17509 132-218, K202E) (P17509 132-218 K202E): as the sequence (P17509 132-218) above, with K71E counted along it
Chain of HOXC9 (Homo sapiens, UniProt P31274 178-260, R222W) (P31274 178-260 R222W): as the sequence (P31274 178-260) above, with R45W counted along it
Chain of HOXC9 (Homo sapiens, UniProt P31274 178-260, K195R) (P31274 178-260 K195R): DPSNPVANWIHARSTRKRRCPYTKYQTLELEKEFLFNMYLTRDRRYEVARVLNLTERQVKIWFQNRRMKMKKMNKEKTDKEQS
Chain of HOXA4 (Homo sapiens, UniProt Q00056 201-287, R217L) (Q00056 201-287 R217L): as the sequence (Q00056 201-287) above, with R17L counted along it
Chain of VAX1 (Homo sapiens, UniProt Q5SQQ9 86-172) (Q5SQQ9 86-172): as the sequence (Q5SQQ9 86-172 T142I) above, with I57T counted along it
Chain of VAX1 (Homo sapiens, UniProt Q5SQQ9 86-172, K157R) (Q5SQQ9 86-172 K157R): as the sequence (Q5SQQ9 86-172 T142I) above, with I57T, K72R counted along it
Chain of ALX1 (Homo sapiens, UniProt Q15699 118-204, L144V) (Q15699 118-204 L144V): as the sequence (Q15699 118-204 L144R) above, with R27V counted along it
Chain of HOXA4 (Homo sapiens, UniProt Q00056 201-287, W262R) (Q00056 201-287 W262R): as the sequence (Q00056 201-287) above, with W62R counted along it
Chain of PROP1 (Homo sapiens, UniProt O75360 56-141) (O75360 56-141): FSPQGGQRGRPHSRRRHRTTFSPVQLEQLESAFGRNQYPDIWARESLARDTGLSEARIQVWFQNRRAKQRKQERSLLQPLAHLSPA
Chain of ALX1 (Homo sapiens, UniProt Q15699 118-204) (Q15699 118-204): as the sequence (Q15699 118-204 L144R) above, with R27L counted along it
Chain of HOXA2 (Homo sapiens, UniProt O43364 129-215) (O43364 129-215): as the sequence (O43364 129-215 Y150S) above, with S22Y counted along it
Chain of PROP1 (Homo sapiens, UniProt O75360 56-141, R99H) (O75360 56-141 R99H): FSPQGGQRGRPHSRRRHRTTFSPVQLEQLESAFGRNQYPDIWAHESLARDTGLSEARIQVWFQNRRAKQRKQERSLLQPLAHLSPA
Chain of HOXB9 (Homo sapiens, UniProt P17482 171-250, R186Q) (P17482 171-250 R186Q): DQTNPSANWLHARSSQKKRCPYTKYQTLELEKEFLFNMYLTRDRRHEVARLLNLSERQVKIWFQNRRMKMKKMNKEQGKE
Chain of HOXD13 (Homo sapiens, UniProt P35453 263-343, T313A) (P35453 263-343 T313A): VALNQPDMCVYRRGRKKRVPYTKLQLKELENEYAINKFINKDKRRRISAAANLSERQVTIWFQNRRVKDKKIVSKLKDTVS

## GTCATAAC
[1]
  binding signal: 7.26 upbm affinity estimate (log intensity, higher = more binding, comparable within an allelic series)
[2]
  binding signal: 7.28 upbm affinity estimate (log intensity, higher = more binding, comparable within an allelic series)
[3]
  binding signal: 7.2 upbm affinity estimate (log intensity, higher = more binding, comparable within an allelic series)

## GACTGGCC
[4]
  binding signal: 7.7 upbm affinity estimate (log intensity, higher = more binding, comparable within an allelic series)
[5]
  binding signal: 7.34 upbm affinity estimate (log intensity, higher = more binding, comparable within an allelic series)
[6]
  binding signal: 7.58 upbm affinity estimate (log intensity, higher = more binding, comparable within an allelic series)
[7]
  binding signal: 7.82 upbm affinity estimate (log intensity, higher = more binding, comparable within an allelic series)
[8]
  binding signal: 7.31 upbm affinity estimate (log intensity, higher = more binding, comparable within an allelic series)
[9]
  binding signal: 7.84 upbm affinity estimate (log intensity, higher = more binding, comparable within an allelic series)
[10]
  binding signal: 7.72 upbm affinity estimate (log intensity, higher = more binding, comparable within an allelic series)
[11]
  binding signal: 7.77 upbm affinity estimate (log intensity, higher = more binding, comparable within an allelic series)
[12]
  binding signal: 10.5 upbm affinity estimate (log intensity, higher = more binding, comparable within an allelic series)
[13]
  binding signal: 7.91 upbm affinity estimate (log intensity, higher = more binding, comparable within an allelic series)
[14]
  binding signal: 10.5 upbm affinity estimate (log intensity, higher = more binding, comparable within an allelic series)

## GCCGAAAC
[1]
  binding signal: 6.58 upbm affinity estimate (log intensity, higher = more binding, comparable within an allelic series)
[2]
  binding signal: 6.54 upbm affinity estimate (log intensity, higher = more binding, comparable within an allelic series)
[15]
  binding signal: 6.57 upbm affinity estimate (log intensity, higher = more binding, comparable within an allelic series)
[3]
  binding signal: 6.61 upbm affinity estimate (log intensity, higher = more binding, comparable within an allelic series)
[16]
  binding signal: 6.57 upbm affinity estimate (log intensity, higher = more binding, comparable within an allelic series)

## CATTAGGG
[1]
  binding signal: 8.41 upbm affinity estimate (log intensity, higher = more binding, comparable within an allelic series)
[2]
  binding signal: 8.4 upbm affinity estimate (log intensity, higher = more binding, comparable within an allelic series)
[16]
  binding signal: 6.71 upbm affinity estimate (log intensity, higher = more binding, comparable within an allelic series)

## CTCATTAA
[4]
  binding signal: 13.2 upbm affinity estimate (log intensity, higher = more binding, comparable within an allelic series)
[5]
  binding signal: 11.5 upbm affinity estimate (log intensity, higher = more binding, comparable within an allelic series)
[17]
  binding signal: 12 upbm affinity estimate (log intensity, higher = more binding, comparable within an allelic series)
[18]
  binding signal: 10.1 upbm affinity estimate (log intensity, higher = more binding, comparable within an allelic series)
[19]
  binding signal: 10.6 upbm affinity estimate (log intensity, higher = more binding, comparable within an allelic series)
[20]
  binding signal: 12.5 upbm affinity estimate (log intensity, higher = more binding, comparable within an allelic series)
[21]
  binding signal: 12.8 upbm affinity estimate (log intensity, higher = more binding, comparable within an allelic series)
[22]
  binding signal: 11.5 upbm affinity estimate (log intensity, higher = more binding, comparable within an allelic series)
[23]
  binding signal: 12.2 upbm affinity estimate (log intensity, higher = more binding, comparable within an allelic series)
[24]
  binding signal: 13.6 upbm affinity estimate (log intensity, higher = more binding, comparable within an allelic series)
[25]
  binding signal: 11.6 upbm affinity estimate (log intensity, higher = more binding, comparable within an allelic series)
[26]
  binding signal: 12 upbm affinity estimate (log intensity, higher = more binding, comparable within an allelic series)
[27]
  binding signal: 9.97 upbm affinity estimate (log intensity, higher = more binding, comparable within an allelic series)
[28]
  binding signal: 12.6 upbm affinity estimate (log intensity, higher = more binding, comparable within an allelic series)
[29]
  binding signal: 13.3 upbm affinity estimate (log intensity, higher = more binding, comparable within an allelic series)
[30]
  binding signal: 12.5 upbm affinity estimate (log intensity, higher = more binding, comparable within an allelic series)
[31]
  binding signal: 11.8 upbm affinity estimate (log intensity, higher = more binding, comparable within an allelic series)
[6]
  binding signal: 13.9 upbm affinity estimate (log intensity, higher = more binding, comparable within an allelic series)
[32]
  binding signal: 12.6 upbm affinity estimate (log intensity, higher = more binding, comparable within an allelic series)
[33]
  binding signal: 11.5 upbm affinity estimate (log intensity, higher = more binding, comparable within an allelic series)
[7]
  binding signal: 8.32 upbm affinity estimate (log intensity, higher = more binding, comparable within an allelic series)
[34]
  binding signal: 10.7 upbm affinity estimate (log intensity, higher = more binding, comparable within an allelic series)
[8]
  binding signal: 9.2 upbm affinity estimate (log intensity, higher = more binding, comparable within an allelic series)
[35]
  binding signal: 12.5 upbm affinity estimate (log intensity, higher = more binding, comparable within an allelic series)
[36]
  binding signal: 13.6 upbm affinity estimate (log intensity, higher = more binding, comparable within an allelic series)
[37]
  binding signal: 11.2 upbm affinity estimate (log intensity, higher = more binding, comparable within an allelic series)
[38]
  binding signal: 11.9 upbm affinity estimate (log intensity, higher = more binding, comparable within an allelic series)
[39]
  binding signal: 14 upbm affinity estimate (log intensity, higher = more binding, comparable within an allelic series)
[40]
  binding signal: 12 upbm affinity estimate (log intensity, higher = more binding, comparable within an allelic series)
[9]
  binding signal: 12.3 upbm affinity estimate (log intensity, higher = more binding, comparable within an allelic series)
[41]
  binding signal: 11 upbm affinity estimate (log intensity, higher = more binding, comparable within an allelic series)
[42]
  binding signal: 10.6 upbm affinity estimate (log intensity, higher = more binding, comparable within an allelic series)
[43]
  binding signal: 13.7 upbm affinity estimate (log intensity, higher = more binding, comparable within an allelic series)
[10]
  binding signal: 10.1 upbm affinity estimate (log intensity, higher = more binding, comparable within an allelic series)
[44]
  binding signal: 11.7 upbm affinity estimate (log intensity, higher = more binding, comparable within an allelic series)
[45]
  binding signal: 11.5 upbm affinity estimate (log intensity, higher = more binding, comparable within an allelic series)
[46]
  binding signal: 10.9 upbm affinity estimate (log intensity, higher = more binding, comparable within an allelic series)
[11]
  binding signal: 9.58 upbm affinity estimate (log intensity, higher = more binding, comparable within an allelic series)
[47]
  binding signal: 7.48 upbm affinity estimate (log intensity, higher = more binding, comparable within an allelic series)
[48]
  binding signal: 13.5 upbm affinity estimate (log intensity, higher = more binding, comparable within an allelic series)
[49]
  binding signal: 10.7 upbm affinity estimate (log intensity, higher = more binding, comparable within an allelic series)
[50]
  binding signal: 8.81 upbm affinity estimate (log intensity, higher = more binding, comparable within an allelic series)
[51]
  binding signal: 12 upbm affinity estimate (log intensity, higher = more binding, comparable within an allelic series)
[52]
  binding signal: 12 upbm affinity estimate (log intensity, higher = more binding, comparable within an allelic series)
[13]
  binding signal: 8.41 upbm affinity estimate (log intensity, higher = more binding, comparable within an allelic series)
[53]
  binding signal: 12.9 upbm affinity estimate (log intensity, higher = more binding, comparable within an allelic series)
[54]
  binding signal: 13.6 upbm affinity estimate (log intensity, higher = more binding, comparable within an allelic series)
[55]
  binding signal: 11.9 upbm affinity estimate (log intensity, higher = more binding, comparable within an allelic series)
